Source: PubChem (NMMLSC)
VLA-4 agonist: enhancers of LDV-FITC binding to VLA-4 integrin, primary screen, Jurkat cells, flow cytometry. Integrin alpha-4 (Homo sapiens), P13612. activation, % at 10 µM (by protocol). 24,000 tested, under 10 active;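 active = fluorescent ligand binding to cells raised by more than 40% of the manganese-induced maximum; inconclusive = compound's own fluorescence above 85% of the ligand control signal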;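 also: 0% = ligand binding without compound and 100% = manganese-stimulated maximal binding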
Target sequence (P13612 whole entry, looked up): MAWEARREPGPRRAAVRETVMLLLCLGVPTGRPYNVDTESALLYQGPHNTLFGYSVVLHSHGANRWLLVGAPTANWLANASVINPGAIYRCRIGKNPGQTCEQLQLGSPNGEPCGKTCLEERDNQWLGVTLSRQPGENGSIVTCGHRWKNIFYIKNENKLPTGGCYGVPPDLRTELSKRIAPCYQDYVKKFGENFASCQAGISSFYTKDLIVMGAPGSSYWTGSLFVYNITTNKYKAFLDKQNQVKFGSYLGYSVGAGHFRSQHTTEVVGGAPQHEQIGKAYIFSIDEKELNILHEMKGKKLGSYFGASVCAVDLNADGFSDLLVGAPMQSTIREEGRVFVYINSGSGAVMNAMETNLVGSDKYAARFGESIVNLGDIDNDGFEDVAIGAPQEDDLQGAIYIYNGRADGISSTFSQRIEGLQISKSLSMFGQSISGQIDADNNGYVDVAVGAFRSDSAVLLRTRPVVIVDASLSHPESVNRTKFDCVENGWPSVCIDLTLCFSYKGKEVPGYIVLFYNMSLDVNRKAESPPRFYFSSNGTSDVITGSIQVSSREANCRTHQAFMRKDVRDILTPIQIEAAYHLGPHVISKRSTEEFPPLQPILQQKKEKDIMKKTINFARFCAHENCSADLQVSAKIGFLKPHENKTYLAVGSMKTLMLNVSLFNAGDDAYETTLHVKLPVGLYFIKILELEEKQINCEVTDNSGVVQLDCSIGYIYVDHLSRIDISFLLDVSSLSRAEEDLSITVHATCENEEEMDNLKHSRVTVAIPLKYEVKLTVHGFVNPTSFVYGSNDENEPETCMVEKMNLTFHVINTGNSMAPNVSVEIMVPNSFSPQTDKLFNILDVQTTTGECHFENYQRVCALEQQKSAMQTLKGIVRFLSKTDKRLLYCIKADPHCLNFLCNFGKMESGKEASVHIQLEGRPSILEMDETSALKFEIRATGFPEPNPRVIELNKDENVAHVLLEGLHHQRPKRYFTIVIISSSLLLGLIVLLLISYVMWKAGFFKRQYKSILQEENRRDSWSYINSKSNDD
FPRL1 ligand: human FPRL1 ligands by binding competition, primary screen, cell-based, FPR counter-screen, flow cytometry. FPRL1-expressing cells, fluorescent ligand binding inhibition. inhibition, % (concentration not given with the values). hit rate 0.3% among 24,000. AID 441, 2006;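 also: 0% = buffer alone and 100% = receptor blocker peptide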
VLA-4 antagonist: inhibitors of LDV-FITC binding to Mn2+-activated VLA-4, primary screen, Jurkat cells | Integrin alpha-4 (Homo sapiens), P13612 | LDV-FITC binding with Mn2+, flow cytometry; 100% = Mn2+-driven binding gain fully reversed | inhibition, % at 10 µM (by protocol) | hit rate 0.2% among 24,000;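 active = inhibition above 50%; inconclusive = compound itself fluorescent, judged against control cell fluorescence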;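 also: 0% = Mn2+ stimulated cells lacking compound and 100% = ligand binding without Mn2+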
FPR ligand: human FPR ligands by binding competition, primary screen, cell-based, FPRL1 counter-screen, flow cytometry; inhibition, % (test concentration not listed); fMet-Leu-Phe receptor (Homo sapiens), P21462; hit rate 0.74% among 24,000; AID 440, 2006; FPR-expressing cells, fluorescent ligand binding;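 also: 0% = buffer wells and 100% = receptor blocker peptide wells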
Autofluor Jurkat: compound autofluorescence on Jurkat cells, primary screen, artefact control for VLA-4 allosteric ligand project, cell-based, flow cytometry; hit rate 0.61% among 24,000; fluorescence ratio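 (tested at 10 µM compound in the well)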; hits give high values; 1 = vehicle-only cell background;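 active = fluorescence ratio above 2.44, which is 1 plus 3 SD of all ratios; inconclusive = signal too bright to measure linearly, ratio around 10 or more; inactive = fluorescence ratio below 2.44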;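 also: green fluorescence of cells measured with 488 nm excitation and 530 nm emission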
Proteasome disasm: inhibitors of ATP-driven 26S proteasome dissociation, primary screen, biochemical, bead-based flow cytometry, GFP-tagged proteasome; anti-FLAG beads, GFP-proteasome disassembly; inhibition of disassembly, % (concentration not given with the values); hit rate 0.2% among 24,000;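 active = inhibition of disassembly above about 33%, limit read from the data; inconclusive = likely self-fluorescent, control bead median signal at least 40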;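 also: plate controls were ATP control with full disassembly for no effect and ATP-gamma-S intact proteasomes for full effect; higher percent means more bead fluorescence retained so stronger block of disassembly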
* marks the source's active call; other numbers are inactive results; ? = inconclusive; · = not tested or not shown; ! = not active in a repeat. Hits are enriched below; roughly 1.9% of the tested compounds scored in any of these assays. Rule as the data show it, unless noted: active = inhibition above about 30%; inconclusive = no clear call, values can overlap the other calls; inactive = below that.

SMILES	VLA-4 agonist	FPRL1 ligand	VLA-4 antagonist	FPR ligand	Autofluor Jurkat	Proteasome disasm
Cn1c(=O)oc2cc(S(=O)(=O)N3CCC(C(=O)NCc4cccs4)CC3)ccc21	4	6	-11	1	0.98	0
Cc1c(C(=O)NC2CC2)oc2ccc(S(=O)(=O)N3CCCCCC3)cc12	?	2	?	5	1.1	0
CCn1c(SCC(=O)Nc2nc3ccc(C)cc3s2)nc2c(c1=O)SC(C)C2 (stereo unspecified)	-9	-11	16	6	1	-5
O=C1CC(c2ccccc2)Cc2nc(N3CCc4ccccc43)ncc21 (stereo unspecified)	3	-2	-5	-3	1	74*
CCCCNc1cc(C(=O)O)cc(S(N)(=O)=O)c1Oc1ccccc1	5	-4	-38	2	1	1
COc1ccc(OC)c(C2C(C(=O)c3ccco3)=C(O)C(=O)N2CCCN2CCOCC2)c1 (stereo unspecified)	·	1	·	50*	·	·
COc1ccccc1-n1nnnc1SCc1cc2c(cc1Br)OCO2	-1	-1	0	-5	1	0
C/C(=N\O)C(=O)NCc1ccncc1	?	4	?	-6	6.2*	-4
Cc1c(C(=O)Nc2ccccc2)sc2nc(-c3ccccc3)cn12	-11	-4	74*	-6	1.3	0
COc1ccc(NC(=O)CCc2ccccc2)cc1NC(=O)c1ccco1	-8	-3	-3	-7	1	-3
Cc1cccc(NC(=O)C2CCCN(S(=O)(=O)c3cccc4cccnc34)C2)c1 (stereo unspecified)	-5	0	23	0	1	0
COc1ccc(-c2cn3c(C)c(C(=O)Nc4cccc(C)n4)sc3n2)cc1	?	-9	?	1	1.6	10
O=C(CN1CCN(Cc2ccccc2)C1=O)NCc1ccc(Cl)cc1	-7	-6	-11	-9	1	0
O=C(NCCCN1CCCC1)c1cccc(N2CCCC2=O)c1	3	-1	19	0	0.97	5
Cn1c(=O)oc2cc(S(=O)(=O)N3CCC(C(=O)NCC4COc5ccccc5O4)CC3)ccc21 (stereo unspecified)	3	20	-20	31*	1	4
O=C(C1=C(O)C(=O)N(CCN2CCOCC2)C1c1ccccc1)c1cccs1 (stereo unspecified)	·	28	·	44*	·	·
CCOC(=O)c1c(C)[nH]c(C(=O)CSc2nc3ccccc3o2)c1C	2	-1	-5	9	1	1
CCOc1cc(C2NC(=O)N(C)C(C)=C2C(=O)OC)cc(Br)c1O (stereo unspecified)	?	-12	?	-6	4.3*	16
Cc1cccc(NC(=O)c2sc3nc(-c4ccccc4)cn3c2C)n1	?	-15	?	-9	3.4*	0
O=C1CC(c2cccc(Cl)c2)Cc2nc(N3CCN(c4ccccc4)CC3)ncc21 (stereo unspecified)	11	0	-13	-3	1	-3
CCOc1cc2[nH]c(=O)n(CC3CCC(C(=O)NC(C)CC)CC3)c(=O)c2cc1OCC (stereo unspecified)	-9	-7	63*	6	1	2
COc1cc(NC(=O)c2ccc(COCC(F)(F)F)o2)cc(OC)c1OC	-15	2	10	-7	1	1
CCCCn1c(NC(C)=O)c(C#N)c2nc3ccccc3nc21	·	4	·	66*	·	·
CCOC(=O)N1CCN(c2cc(NCCC(=O)O)c3c4c(onc24)-c2ccccc2C3=O)CC1	?	61*	?	32*	4.6*	-3
Cc1ccccc1-n1c(=O)cc(N2CCC3(CC2)OCCO3)[nH]c1=O	3	6	-7	-3	1.1	1
CN(C)c1ccc(/C=C/C(O)=C2/C(=O)N(C)C3(C)CC2c2ccccc2O3)cc1 (stereo unspecified)	?	-18	?	-15	6.9*	85*
